Assay [1] addresses Androgen receptor (Homo sapiens) (UniProt P10275). As to the kind of experiment: qHTS assay to identify small molecule antagonists of the androgen receptor (AR) signaling pathway using the MDA cell line in the presence of 0.5 nM R1881 (AID 1259243). Note: nearly all actives have a fitted effect of over 50% in size. Note: potency is the fitted concentration of half-maximal effect. The essentials: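 Luminescent reporter readout (ONE-Glo, 30 min, room temperature) after 16 hr co-treatment of MDA-kb2 cells with test compounds and 0.5 nM R1881 final, at 37C without CO2. The MMTV-driven luciferase responds to both AR and GR.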
(In qHTS, concentration-response curves come from the screen itself.)

Assay [2] in a line: qHTS assay to identify small molecule HDAC inhibitors - cell viability counter screen (AID 1259365). Note: series mostly up to about 92 µM; nearly all actives have a fitted effect of over 50% in size. The procedure, abridged: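 CellTiter-Glo luminescence (30 min, room temperature) reported viability after a 2 h compound exposure at 37 C. Cells: wild-type HCT-116, 1,500 per well, seeded the night before.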
Assay [3] in a line: qHTS assay to identify small molecule agonists of the sonic hedgehog signaling (Shh) pathway - cell viability counter screen (AID 1259366). Note: nearly all actives have a fitted effect of over 50% in size. Note: potency is the fitted concentration of half-maximal effect. The procedure, abridged: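 Cytotoxicity counter screen: CellTiter-Fluor reagent added after 23 h compound exposure, then 1 h at 37C and fluorescence read. Cells were 3T3 Gli1-Luc, seeded 2,000 per well and dosed 4 h post-plating.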
Assay [4] in a line: qHTS assay to identify small molecule antagonists of the sonic hedgehog signaling (Shh) pathway - cell viability counter screen (AID 1259367). Note: nearly all actives have a fitted effect of over 55% in size. Note: potency is the fitted concentration of half-maximal effect. The essentials:
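Tox21 library chemicals were tested on a Gli1-Luc NIH/3T3 clone (2,000 cells/well) stimulated by conditioned medium; viability was quantified as fluorescence from CellTiter-Fluor reagent added at 23 hr.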

Assay [5] can be described thus: qHTS assay to identify small molecule agonists of the sonic hedgehog signaling (Shh) pathway (AID 1259368; calls by dose curve;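 note: NIH/3T3-derived 3T3Gli1-Luc cells carrying a stable Gli1-driven firefly luciferase reporter; series mostly up to about 92 µM; nearly all actives have a fitted effect of over 15% in size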). The essentials:
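Luminescence was read after 30 min at room temperature with luciferase reagent. Before that, 3T3Gli1-Luc cells (NIH/3T3 clone, stable Gli1-Luc reporter; 2,000/well) were exposed to compounds for 24 hr at 37C, 5% CO2, compounds being added 4 hr post-plating.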

A short description of assay [6]: qHTS assay to identify small molecule antagonists of the sonic hedgehog signaling (Shh) pathway (AID 1259369; calls by dose curve; note: nearly all actives have a fitted effect of over 45% in size; note: potency is the fitted concentration of half-maximal effect). The procedure, abridged:
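Antagonist mode: compound added to 3T3 Gli1-Luc cells followed by conditioned-medium stimulation, 24 h at 37 C, 5% CO2. Inhibition taken as loss of Gli1-driven luciferase luminescence.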

The nature of assay [7]: qHTS assay to identify small molecule agonists of the androgen receptor (AR) signaling pathway in the presence of an antagonist - cell viability counter screen (AID 1259379). Note: nearly all actives have a fitted effect of over 25% in size. Note: potency is the fitted concentration of half-maximal effect. The essentials: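 Cytotoxicity counter-screen run in the same wells as the nilutamide-challenged (3.0 µM final) AR agonist assay in MDA-kb2 cells. Compounds tested at 15 concentrations for 16 h, 37 °C without CO2; CellTiter-Fluor fluorescence read.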

The nature of assay [8]: qHTS assay to identify small molecule agonists of the estrogen receptor beta (ER-beta) signaling pathway - cell viability counter screen (AID 1259380). Note: nearly all actives have a fitted effect of over 30% in size. Note: potency is the fitted concentration of half-maximal effect. The essentials:
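Cell viability counter screen: CellTiter-Glo luminescence (30 min, room temperature) measured in the same wells as the beta-lactamase readout, after 16 hr compound exposure at 37C of ER-beta-bla HEK293T cells in 2% charcoal-stripped FBS medium.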

Assay [9] addresses Androgen receptor (Homo sapiens) (UniProt P10275). Kind of assay: qHTS assay to identify small molecule agonists of the androgen receptor (AR) signaling pathway in the presence of an antagonist (AID 1259381; calls by dose curve; note: nearly all actives have a fitted effect of over 15% in size). The essentials:
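Agonist-mode confirmation run against 3.0 uM final nilutamide: compounds titrated at 15 concentrations onto MDA-kb2 MMTV-luciferase reporter cells. Luminescence measured with ONE-Glo following 16 hr incubation, 37C, 0% CO2.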

The nature of assay [10]: qHTS assay to identify small molecule antagonists of the estrogen receptor beta (ER-beta) signaling pathway - cell viability counter screen (AID 1259382). Note: nearly all actives have a fitted effect of over 55% in size. Note: potency is the fitted concentration of half-maximal effect. The procedure, abridged:
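Cytotoxicity was measured in the same wells by CellTiter-Glo luminescence after 30 min at room temperature. Cells were ER-beta-bla HEK293T in charcoal-stripped serum, given compound together with 1 nM E2 and incubated 16 h at 37C.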

Assay [11] in a line: qHTS assay to identify small molecule agonists or antagonists of the thyroid stimulating hormone receptor (TSHR) signaling pathway - wild type cell line counter screen (AID 1259384; calls by dose curve). The procedure, abridged: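 Wild-type Hek293 cells, 800/well, 18 h at 37C, then compound with Ro20-1724 for 30 min RT. cAMP by HTRF (cAMP-d2/anti-cAMP cryptate), 1 h RT, fluorescence read. 15 concentrations, triplicates.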

For assay [12], the target named is Thyrotropin receptor (Homo sapiens) (UniProt P16473). Kind of assay: qHTS assay to identify small molecule antagonists of the thyroid stimulating hormone receptor (TSHR) signaling pathway (AID 1259385; calls by dose curve; note: nearly all actives have a fitted effect of over 20% in size). The procedure, abridged: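 TSHR-HEK293 cells (800/well) plated 18 h, then compounds with Ro20-1724 and TSH at 1.5 ng/mL final, 30 min at room temperature. cAMP quantified by HTRF (cAMP-d2/anti-cAMP-cryptate, 1 h); 15 concentrations in triplicate.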

The nature of assay [13]: qHTS assay to identify small molecule agonists of the estrogen receptor alpha (ER-alpha) signaling pathway in the presence of an antagonist - cell viability counter screen (AID 1259386). Note: series mostly up to about 92 µM; nearly all actives have a fitted effect of over 30% in size. The procedure, abridged: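 Compounds tested at 15 concentrations for 22 h at 37C alongside 10.0nM (final) ICI-182,780 antagonist, in VM7Luc4E2 cells grown in phenol red-free, charcoal-stripped medium. Viability read by CellTiter-Fluor fluorescence after 1 h reagent incubation.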

The target of assay [14] is Progesterone receptor (Homo sapiens) (UniProt P06401). Kind of assay: qHTS assay to identify small molecule agonists of the progesterone receptor (PR) signaling pathway (AID 1346784; calls by dose curve; note: nearly all actives have a fitted effect of over 30% in size). The essentials: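 Agonist qHTS: compounds pinned onto 3,000 PR-UAS-bla HEK 293T cells per well in charcoal-stripped serum medium, 16hr at 37C, then beta-lactamase activity measured by LiveBLAzer FRET fluorescence after 2 hours at room temperature.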

Assay [15] addresses Estrogen receptor (Homo sapiens) (UniProt P03372). Kind of assay: qHTS assay to identify small molecule antagonists of the estrogen receptor alpha (ER-alpha) signaling pathway using the BG1 cell line in the presence of 0.1 nM 17-beta-estradiol (AID 1259244). Note: nearly all actives have a fitted effect of over 50% in size. Note: potency is the fitted concentration of half-maximal effect. The essentials: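 Luciferase luminescence (ONE-Glo, 30 min at room temperature) was read after 22 hr at 37C exposure to compounds plus 17beta-estradiol at 0.1 nM final. Cells were VM7Luc4E2 with endogenous ER-alpha and an ERE-driven luciferase, pre-cultured 5 days in hormone-depleted medium.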

Assay [16] can be described thus: qHTS assay to identify small molecule phospholipidosis (PLD) inducers (AID 1259344; active = well fitted curve in the direction sought with a large enough effect; an effect the other way counts as inactive or inconclusive). The procedure, abridged:
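Image-based: LipidTOX Red pit count/intensity per well and per cell; HepG2, 24 h compound at 37 C, PFA fixation, Hoechst counterstain.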

Assay [17] addresses Estrogen receptor beta (Homo sapiens) (UniProt Q92731). As to the kind of experiment: qHTS assay to identify small molecule agonists of the estrogen receptor beta (ER-beta) signaling pathway (AID 1259377; active = well fitted activation curve with a large enough effect in the signal ratio in the repeat runs, not every such curve was filed as active; the % refers to the signal ratio). The essentials: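 Ratiometric beta-lactamase FRET read-out came after 2 h substrate loading at room temperature. It followed 16 h compound treatment at 37C of GripTite HEK293T cells carrying a UAS-bla reporter, plated in 2% charcoal-stripped FBS medium.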

The target is the same in assay [18]. Kind of assay: qHTS assay to identify small molecule antagonists of the estrogen receptor beta (ER-beta) signaling pathway (AID 1259378; active = well fitted inhibition curve with a large enough effect in the signal ratio in the repeat runs, not every such curve was filed as active; the % refers to the signal ratio; note: potency is the fitted concentration of half-maximal effect). The essentials: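 ER-beta-UAS-bla HEK293T cells in 2% charcoal-stripped FBS medium treated with compound plus 1nM final 17-beta-estradiol for 16 hr at 37C. Beta-lactamase reporter read by FRET substrate fluorescence after 2 hours at room temperature.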

In assay [19] the target is Estrogen receptor (Homo sapiens) (UniProt P03372). As to the kind of experiment: qHTS assay to identify small molecule agonists of the estrogen receptor alpha (ER-alpha) signaling pathway in the presence of an antagonist (AID 1259383; calls by dose curve; note: top concentration of the series differs between compounds; nearly all actives have a fitted effect of over 15% in size). The procedure, abridged:
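Agonist-mode confirmation run in the presence of 10.0nM (final) ICI-182,780 antagonist. The reporter was ERE-driven luciferase in VM7Luc4E2 cells, grown in charcoal-stripped serum. Cells were exposed to 15-concentration compound series for 22hr, then ONE-Glo luminescence was read.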

Assay [20] in a line: qHTS assay to identify small molecule HDAC inhibitors (AID 1259364). Note: top concentration of the series differs between compounds; nearly all actives have a fitted effect of over 45% in size. The essentials:
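Luminescence read after 30 min room-temperature HDAC-Glo incubation measures cellular class I/II HDAC activity. Compounds were applied for 2 hr at 37 C to HCT-116 wild-type cells seeded the day before.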

Each structure is given as a SMILES string. Several values for one entry are separate records, joined by “and”; a condition that tells them apart may be missing. Equal values may be shown once. Results filed as inconclusive are left out. Activity calls are given as the source filed them. Unless noted, calls come from the whole dose curve; as a rule, active = well fitted curve in the direction sought with a large enough effect in the repeat runs; inconclusive = weak or mixed curves; inactive = no such curve, though single readings can be large; an effect the other way counts as inactive or inconclusive.

The text below walks through data of PubChem BioAssay (Tox21).

Progesterone receptor (Homo sapiens), sequence (P06401 whole entry, looked up): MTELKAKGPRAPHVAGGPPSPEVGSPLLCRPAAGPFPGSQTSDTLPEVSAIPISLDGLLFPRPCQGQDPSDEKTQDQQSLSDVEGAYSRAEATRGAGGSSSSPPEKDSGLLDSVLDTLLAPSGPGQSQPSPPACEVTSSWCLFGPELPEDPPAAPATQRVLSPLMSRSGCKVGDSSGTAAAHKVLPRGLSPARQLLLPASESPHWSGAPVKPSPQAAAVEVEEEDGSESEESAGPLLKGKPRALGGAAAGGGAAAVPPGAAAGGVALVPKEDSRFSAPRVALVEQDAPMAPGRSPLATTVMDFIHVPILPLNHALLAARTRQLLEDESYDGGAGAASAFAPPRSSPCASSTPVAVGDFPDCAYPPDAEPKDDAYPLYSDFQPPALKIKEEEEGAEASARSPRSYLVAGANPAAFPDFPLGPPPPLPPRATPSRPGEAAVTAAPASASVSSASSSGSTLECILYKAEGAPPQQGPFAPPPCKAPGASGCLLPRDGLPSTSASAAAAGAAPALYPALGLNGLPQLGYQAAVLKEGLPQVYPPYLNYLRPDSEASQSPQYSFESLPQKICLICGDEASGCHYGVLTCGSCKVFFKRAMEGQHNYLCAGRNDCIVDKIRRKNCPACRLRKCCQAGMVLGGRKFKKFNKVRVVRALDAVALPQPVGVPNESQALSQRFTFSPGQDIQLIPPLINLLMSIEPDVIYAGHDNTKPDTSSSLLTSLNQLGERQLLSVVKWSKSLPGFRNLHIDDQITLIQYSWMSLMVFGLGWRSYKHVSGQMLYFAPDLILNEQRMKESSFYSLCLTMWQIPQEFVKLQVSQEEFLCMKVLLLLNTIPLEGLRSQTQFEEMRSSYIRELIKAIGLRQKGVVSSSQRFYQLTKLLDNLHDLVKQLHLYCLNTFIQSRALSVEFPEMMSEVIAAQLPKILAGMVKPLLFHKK
Estrogen receptor (Homo sapiens), sequence (P03372 whole entry, looked up): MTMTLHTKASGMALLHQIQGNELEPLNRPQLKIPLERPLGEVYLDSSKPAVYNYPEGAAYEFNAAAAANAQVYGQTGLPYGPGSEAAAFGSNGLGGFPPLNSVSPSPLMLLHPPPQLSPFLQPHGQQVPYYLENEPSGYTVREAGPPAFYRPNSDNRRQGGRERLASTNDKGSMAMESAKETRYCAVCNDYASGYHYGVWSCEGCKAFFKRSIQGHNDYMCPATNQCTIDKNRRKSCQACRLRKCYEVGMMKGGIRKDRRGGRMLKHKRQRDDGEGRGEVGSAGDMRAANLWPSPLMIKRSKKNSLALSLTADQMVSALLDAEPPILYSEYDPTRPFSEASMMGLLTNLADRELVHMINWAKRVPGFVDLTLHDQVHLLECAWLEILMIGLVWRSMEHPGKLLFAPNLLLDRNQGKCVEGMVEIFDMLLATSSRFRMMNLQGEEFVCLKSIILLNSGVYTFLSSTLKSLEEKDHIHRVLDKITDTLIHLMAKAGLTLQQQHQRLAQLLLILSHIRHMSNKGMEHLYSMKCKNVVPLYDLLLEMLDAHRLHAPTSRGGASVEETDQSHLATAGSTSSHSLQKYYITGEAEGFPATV
Estrogen receptor beta (Homo sapiens), sequence (Q92731 whole entry, looked up): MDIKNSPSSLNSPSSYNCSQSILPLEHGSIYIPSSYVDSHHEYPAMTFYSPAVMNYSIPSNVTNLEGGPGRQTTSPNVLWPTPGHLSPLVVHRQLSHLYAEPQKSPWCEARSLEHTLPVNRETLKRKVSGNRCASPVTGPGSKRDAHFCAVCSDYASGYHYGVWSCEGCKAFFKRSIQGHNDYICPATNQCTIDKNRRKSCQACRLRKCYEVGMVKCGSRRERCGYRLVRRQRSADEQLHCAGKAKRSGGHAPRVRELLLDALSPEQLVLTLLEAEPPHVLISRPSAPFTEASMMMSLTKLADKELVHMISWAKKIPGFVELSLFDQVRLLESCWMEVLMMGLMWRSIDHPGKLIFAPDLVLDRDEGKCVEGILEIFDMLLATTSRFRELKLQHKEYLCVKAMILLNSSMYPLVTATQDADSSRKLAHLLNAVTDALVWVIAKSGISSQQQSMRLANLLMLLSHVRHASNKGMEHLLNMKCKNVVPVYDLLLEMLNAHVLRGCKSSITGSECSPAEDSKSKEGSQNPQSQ
Thyrotropin receptor (Homo sapiens), sequence (P16473 whole entry, looked up): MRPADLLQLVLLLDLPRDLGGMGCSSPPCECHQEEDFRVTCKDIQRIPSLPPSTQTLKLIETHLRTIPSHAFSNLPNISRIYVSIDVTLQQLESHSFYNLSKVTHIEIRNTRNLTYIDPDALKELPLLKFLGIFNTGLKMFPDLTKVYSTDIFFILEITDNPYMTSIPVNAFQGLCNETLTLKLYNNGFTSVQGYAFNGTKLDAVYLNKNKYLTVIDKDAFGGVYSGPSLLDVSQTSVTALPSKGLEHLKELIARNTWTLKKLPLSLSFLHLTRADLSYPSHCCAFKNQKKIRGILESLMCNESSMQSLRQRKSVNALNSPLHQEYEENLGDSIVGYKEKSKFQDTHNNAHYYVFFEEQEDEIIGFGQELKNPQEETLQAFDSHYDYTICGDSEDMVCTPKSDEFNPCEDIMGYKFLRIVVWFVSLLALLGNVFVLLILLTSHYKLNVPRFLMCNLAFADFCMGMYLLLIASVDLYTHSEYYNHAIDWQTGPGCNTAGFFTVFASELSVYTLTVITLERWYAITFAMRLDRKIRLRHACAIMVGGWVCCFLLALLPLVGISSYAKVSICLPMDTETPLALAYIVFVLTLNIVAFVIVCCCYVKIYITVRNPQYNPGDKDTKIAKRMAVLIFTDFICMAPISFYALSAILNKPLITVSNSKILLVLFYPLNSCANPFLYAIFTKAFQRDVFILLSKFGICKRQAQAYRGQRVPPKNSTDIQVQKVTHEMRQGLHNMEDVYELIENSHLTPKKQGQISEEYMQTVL
Androgen receptor (Homo sapiens), sequence (P10275 whole entry, looked up): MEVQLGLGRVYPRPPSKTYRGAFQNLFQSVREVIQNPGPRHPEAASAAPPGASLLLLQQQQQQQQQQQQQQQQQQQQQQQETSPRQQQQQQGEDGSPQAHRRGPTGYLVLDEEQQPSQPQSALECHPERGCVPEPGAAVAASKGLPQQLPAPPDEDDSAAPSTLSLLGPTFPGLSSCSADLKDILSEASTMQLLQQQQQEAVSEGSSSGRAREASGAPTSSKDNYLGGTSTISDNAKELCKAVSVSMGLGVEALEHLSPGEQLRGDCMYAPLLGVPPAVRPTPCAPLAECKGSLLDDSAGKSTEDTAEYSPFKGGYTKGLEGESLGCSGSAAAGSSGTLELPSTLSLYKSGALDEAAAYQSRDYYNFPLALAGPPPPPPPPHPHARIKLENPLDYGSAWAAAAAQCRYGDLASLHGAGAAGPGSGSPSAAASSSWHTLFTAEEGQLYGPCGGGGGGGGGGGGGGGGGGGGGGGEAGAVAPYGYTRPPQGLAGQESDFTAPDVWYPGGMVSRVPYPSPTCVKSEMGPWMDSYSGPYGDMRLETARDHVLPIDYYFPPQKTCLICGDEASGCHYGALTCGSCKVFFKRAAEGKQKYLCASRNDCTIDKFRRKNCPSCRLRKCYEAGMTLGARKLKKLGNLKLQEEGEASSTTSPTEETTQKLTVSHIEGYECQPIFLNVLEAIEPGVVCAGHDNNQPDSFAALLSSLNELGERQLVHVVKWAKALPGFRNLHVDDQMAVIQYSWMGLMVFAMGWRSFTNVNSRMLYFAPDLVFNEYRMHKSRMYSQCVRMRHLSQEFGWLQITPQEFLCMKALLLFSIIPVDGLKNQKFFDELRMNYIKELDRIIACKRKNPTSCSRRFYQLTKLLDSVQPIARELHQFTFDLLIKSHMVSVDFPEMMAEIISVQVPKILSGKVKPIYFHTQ

Consider `CCCC(=O)c1ccccc1`, for which the Potency entry in [1], in assay [2], in [3], in [4], in [5] and in assay [6] was “inactive” each time. The Potency result in assay [7], in [8], in assay [9], in [10], in [11] and in [12] was “inactive” each time. Moreover, the Potency result in [13] and in [14] was “inactive” in each case.
For `CCN(CC)C(=O)Nc1ccc(OCC(O)CNC(C)(C)C)c(C(C)=O)c1` (centres undefined), the Potency entry in assay [1], in [15], in [16], in assay [2], in assay [4] and in [5] was “inactive” each time. Moreover, the Potency result in [6], in [18], in assay [7], in assay [8], in assay [9] and in [10] was “inactive” throughout. In addition, the Potency entry in assay [19], in assay [11], in assay [12], in assay [13] and in assay [14] was “inactive” throughout. For the same molecule, in assay [17], the result was inactive.
`O=Cc1ccc(Cl)cc1`: the Potency result in assay [1], in assay [2], in assay [3], in [4], in [5] and in [6] was “inactive” each time. Also, the Potency result in assay [7], in assay [8], in assay [9], in [10], in assay [11] and in assay [12] was “inactive” in each case. Besides, in assay [14], the Potency entry is “inactive”. The result in assay [17] was inactive.
Consider `O=Nc1ccc(Nc2ccccc2)cc1`, for which the Potency in assay [1] was 48.8 µM (active) and 54.5 µM (active); in assay [3], 24.5 µM (active) and 24.3 µM (active); in assay [4], 27.4 µM (active) and 54.5 µM (active); in assay [6], 1.38 µM (active) and 2.43 µM (active); in [18] it was 68.6 µM (active); in [8], 61.4 µM (active) and 48.6 µM (active). The Potency in assay [10] was 61.4 µM (active). The Potency entry in assay [15], in [5], in assay [9], in assay [19] and in assay [13] was “inactive” throughout. The molecule was classed as inactive in assay [17].
Consider `Nc1cc(Cl)c(-c2cc(Cl)c(N)cc2Cl)cc1Cl`, for which the Potency in assay [1] was 4.32 µM (active) and 2.17 µM (active); in [15] it was 24.3 µM (active) and 34.4 µM (active); in [4], 54.4 µM (active) and 38.6 µM (active); in assay [6], 1.09 µM (active) and 864 nM (active); in assay [18] it was 8.63 µM (active); in [7] it was 54.4 µM (active) and 48.6 µM (active). Further, the Potency was 21.7 µM (active) and 24.3 µM (active) in assay [8]; 17.2 µM (active) and 27.3 µM (active) in assay [10]. Moreover, the Potency result in assay [20], in assay [2], in assay [5], in assay [9], in assay [19] and in assay [11] was “inactive” in each case. Also, the Potency result in assay [13] was “inactive”.
